OTUD3 inh – human OTUD3 deubiquitinase inhibition. Q5T2D3. purified OTUD3, Ub-rhodamine fluorescence, 2 h. inhibition, % at 25 µM. 47,000 tested, 0.7% active. AID 1645858
USP28 block – human USP28 deubiquitinase inhibition. Q96RU2. purified USP28, Ub-rhodamine cleavage fluorescence, 30 min. inhibition, % at 25 µM. 47,000 tested, 3% active. AID 1645857
Numbers stand for hits; . = inactive; / = no result given. Sampled rows, rich in hits. Any-hit rate of the full collection: about 3.4%. Rule as the data show it: active = inhibition above about 30%; inactive = the rest.

SMILES	OTUD3 inh	USP28 block
Cc1ccccc1CNC(=O)c1csc(C(=O)N2CCCC2)n1	.	.
Cc1ccc(S(=O)(=O)N(CC#N)c2nc3nc(C)c(Cl)c(C)n3n2)cc1	.	33
O=C1[C@@H]2CCCN2c2ncccc2N1Cc1c(F)cccc1Cl	.	.
COc1ccc(C(=O)/C=C\c2cn(CCC(=O)O)nc2-c2ccc(OC)c(OC)c2)cc1	.	.
Fc1ccc(Cn2ccc(-c3cnc(-c4ccccc4)s3)n2)cc1	.	62
O=C1CC(C(=O)Nc2ccccc2Cl)n2nc(-c3ccccc3)cc2N1 (stereo unspecified)	.	.
O=C(CN1CCN(c2nccn2-c2ccccc2F)CC1)Nc1ccccc1	.	.
COc1ccc(C(=O)Nc2ccccc2C(=O)NC(Cc2ccc(O)cc2)C(=O)NNC(=O)c2ccccc2Cl)cc1 (stereo unspecified)	75	75
CC(=O)Nc1ccc(-c2nc(Cn3cc(C)cn3)c(C)o2)cc1	.	33.4
O=C(C1CC1)N1CCC2(COCc3cnc(-c4ccccc4)nc32)C1 (stereo unspecified)	.	.
COc1ccc(C(C)=O)cc1COC(=O)Cn1cnc2c1c(=O)n(C)c(=O)n2C	.	.
O=C1CC(C(=O)Nc2ccccc2F)n2nc(-c3ccccc3)cc2N1 (stereo unspecified)	.	55.9
CCCCCCCCCCCC/C=C/C(O)C(=O)NC(COC1OC(CO)C(O)C(O)C1O)C(O)/C=C/CC/C=C(\C)CCCCCCCCC (stereo unspecified)	.	.
Cc1ccn(-c2ccc(NC(=O)C3CCCCC3)cc2)n1	.	.
CC(=O)Nc1ccc(S(=O)(=O)NCc2ccc(C(=O)NCc3ccccc3Cl)cc2)cc1	.	.
Cc1cccc(C(=O)Nc2nc3n(n2)C(c2ccccc2)CC(=O)N3)c1 (stereo unspecified)	.	.
CC(NC(=O)CN1CCN(Cc2ccc(F)cc2)C1=O)c1ccccc1 (stereo unspecified)	.	.
O=C(Nc1ccccc1Cl)c1cc(-c2ccncc2)n[nH]1	.	79
O=C(NCc1ccccc1F)C1CCN(c2cc(N3CCOCC3)ncn2)CC1	.	.
Cc1nc(-c2cc(C(=O)N3CCN(C)CC3)c3ccccn23)cn1C(C)C	.	.
COc1ccccc1NC(=O)CCc1nc(CSc2nc3ccccc3o2)no1	.	33.0
O=C1N(Cc2cccc(Cl)c2)CCN1c1ccc(F)cc1F	.	47.8
CCn1c(Cn2cccn2)nc2cc(NC(=O)C(C)C)ccc21	.	.
Cc1nccn1Cc1noc(-c2ccc3c(c2)OCO3)n1	.	.
O=C(CNC1CCCc2ccccc21)Nc1ccc2c(c1)OC(F)(F)O2 (stereo unspecified)	.	.
SMILES	OTUD3 inh	USP28 block
Cc1ccc(N(C)C(=O)c2nc(C)n(C3CCN(S(C)(=O)=O)CC3)c2C)cc1	.	.
CCn1c(Cn2cccn2)nc2cc(NC(=O)c3ccccc3C)ccc21	.	46
Cc1cccc(CNC(=O)Cn2cc(-c3nnco3)c3ccccc32)c1	.	.
Nc1cc(C(=O)OCC(=O)N2CCC(Cc3ccccc3)CC2)ccc1Cl	.	.
Cc1cc(NC(=O)c2ccccc2F)ccc1-c1cc2ccccc2oc1=O	.	.
CN1CCN(CCc2nc3cc(NC(=O)C4CCCCC4)ccc3n2C)CC1	.	.
O=C(Nc1cccc(S(=O)(=O)N2CCCCC2)c1)c1cccc2ccccc12	.	.
NC(=O)c1nc(-c2ccccn2)nc2c1[nH]c(=O)n2-c1ccc2c(c1)OCO2	45	.
O=S(=O)(Nc1ccc(Oc2ccccc2)cc1)c1ccccc1	.	60.2
NC(=O)c1cccc(NS(=O)(=O)c2ccccc2)c1	.	.
COc1cc2c(cc1OC)-c1cc(NCC(C)C)nc(=O)n1CC2	.	/
Cc1cc(-c2cnc(N(C)C)nc2-c2ccc(CNC(=O)C(C)(C)C)cc2)on1	.	.
Cc1ccc(NC(=O)c2cc(-c3ccncc3)n[nH]2)c(C)c1	.	.
COc1ccccc1NC(=O)CCc1nc(-c2ccccc2)no1	.	.
CC1CCN(C(=O)c2ccc(CSc3nc4ccncc4n3Cc3ccccc3)cc2)CC1	.	.
O=C(COc1ccc(C2CCCCC2)cc1)Nc1ccc(-c2nn3cnnc3s2)cc1	46.2	44.9
C=C1CCC2[C@](C)(CCC[C@]2(C)C(=O)OC)[C@H]1CCc1ccoc1CNC(C)C (stereo partly specified)	30.3	.
O=C(N1CCC2(CC1)Nc1ccccc1S(=O)(=O)N2)C1(c2ccccc2)CCCC1	.	.
COc1ccc(CCNC(=O)CSc2nnc(NC(=O)c3ccccc3OC)s2)cc1OC	.	.
O=c1c2cc(-c3ccccc3)sc2n(Cc2ccc(F)cc2)c(=O)n1-c1ccccc1	.	.
Cc1ccc2c(c1)c1ncn(Cc3nc(C)no3)c(=O)c1n2CC(=O)NCc1ccccc1	.	58
C=C1CCC2[C@](C)(CCC[C@]2(C)C(=O)OC)[C@H]1CCc1ccoc1CNC(CCSC)C(=O)O (stereo partly specified)	.	.
Cc1ccc(C)c(NC(=O)CCc2nc(CSc3nc4ccccc4o3)no2)c1	39.3	.
COc1cccc(OCC(=O)NCC(c2ccc3c(c2)CCCN3C)N2CCCCC2)c1 (stereo unspecified)	.	.
CCOc1ccc(CCNC(=O)c2ccc3c(c2)N(CC)C(=O)c2ccccc2S3)cc1OCC	.	60.2
SMILES	OTUD3 inh	USP28 block
COc1ccc(/C=C2\CSc3sccc3C2=O)cc1	.	49.7
CC1CCCN(CC2CCN(C(=O)NCc3ccc(F)cc3)CC2)C1 (stereo unspecified)	.	.
COc1ccc2c(Cl)c(C(=O)N3CCCCC3)sc2c1	.	.
CCOC(=O)N1CCC(NS(=O)(=O)c2ccc(-c3ccon3)s2)CC1	.	.
Cc1ccc(S(=O)(=O)N(C)c2nc3nc(C)c(Cl)c(C)n3n2)cc1	.	.
CCn1c(Cn2cccn2)nc2cc(NC(=O)C3CCCCC3)ccc21	.	38
O=C(NCc1ccco1)c1ccc(Cn2c(SCc3ccccc3)nc3ccncc32)cc1	74.8	71.6
Fc1ccc(OCCn2c(COc3ccccc3)nc3ccccc32)cc1	.	.
COC(=O)[C@H](Cc1ccc(O)cc1)NC(=O)c1ccc(Cl)cc1	.	.
O=C(NCCCN1CCOCC1)c1ccc2c(c1)N(Cc1ccc(Cl)cc1)C(=O)c1ccccc1S2	.	.
CCc1oc2cc(O)ccc2c(=O)c1-c1ccc2c(c1)OCCO2	.	36
CNc1nc2c(c(=O)n1Cc1ccccc1)CCN(C(=O)c1ccc3ccccc3c1)C2	.	.
CCCn1c(=N)n(CC(C)O)c2ccccc21 (stereo unspecified)	.	.
Cn1c(-c2c(-c3ccccc3)n[nH]c2-c2ccccc2Cl)nc2ccccc21	.	38.3
O=C(Cc1ccc(-n2c(=O)c3ccccc3n(CC(=O)Nc3ccc(Cl)cc3Cl)c2=O)cc1)NCc1ccco1	.	.
O=C(c1cnn2c3c(cnc12)CCCC3)N1CCOCC1	.	.
Cc1cccc(CCNC(=O)c2ccc(CNS(=O)(=O)c3ccc(F)cc3)cc2)c1	.	.
CC(C)Oc1ccc(CNC(=O)c2ccc3ccnc(N4CCN(c5ccccc5F)CC4)c3c2)cc1	.	.
COc1cc2c(cc1OC)-c1cc(NCc3cc(OC)c(OC)c(OC)c3)nc(=O)n1CC2	41	.
Cc1ccc(S(=O)(=O)NC(C(=O)N=c2sc3ccccc3n2C)C(C)C)cc1 (stereo unspecified)	.	.
CCCc1cc(N2CCCCC2)n2nc(-c3cccnc3)nc2n1	.	.
CSCCC(NC(=O)c1cccnc1)c1nc2ccccc2[nH]1 (stereo unspecified)	.	.
Cc1ccc(OCCn2c(=N)n(C(C)C)c3ccccc32)cc1	.	78
